{
  "source": "the supplement of paper PMC4022240",
  "binders": {"B1": {"name": "H2A 11-23 R A K A K T R S S R A G L (peptide)", "chain": "RAKAKTRSSRAGL"}, "B2": {"name": "H2B 1-13 P E P A Kac S A P A P K K G (peptide)", "chain": "PEPAKSAPAPKKG"}, "B3": {"name": "H2A 11-23 R A Kac A K T R S S R A G L (peptide)", "chain": "RAKAKTRSSRAGL"}, "B4": {"name": "H2B 7-19 A P A P K K G S K K A V T (peptide)", "chain": "APAPKKGSKKAVT"}, "B5": {"name": "H2B 7-19 A P A P Kac Kac G Sph Kac K A V T (peptide)", "chain": "APAPKKGSKKAVT"}},
  "assay_in_all_cases": "peptide microarray binding signal (635 nm), min-max normalized on array (fraction of array maximum); higher = stronger binding",
  "key": {"[1]": {"biological_target": "T1, HaloTag-ATRX ADD domain (163-292)", "T1 chain": "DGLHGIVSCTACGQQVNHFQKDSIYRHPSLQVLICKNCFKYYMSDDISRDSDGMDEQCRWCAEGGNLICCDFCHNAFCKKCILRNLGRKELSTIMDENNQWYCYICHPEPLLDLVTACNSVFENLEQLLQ", "experimental": "(§1)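 Histone 13-mer peptides were synthesized as cellulose conjugates with a C-terminal 20-atom PEG linker and printed in triplicate on nitrocellulose. The sequence given is the unmodified backbone; PTMs (Kme1/2/3, Kac, Sph/Tph, Rme/Rme2a/Rme2s, Rcit) are listed in the label and the 'peptide modifications' condition. Slides were probed at 4 °C for 1 h with biotin-labelled (HQ)5-HaloTag reader fusions (ATRX-ADD, ING2-PHD) then streptavidin-Alexa647, or with rabbit histone antibodies then anti-rabbit Alexa647. The mean 635 nm signal of the triplicate spots was scaled 0-1 between the lowest and highest values on each array.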"}, "[2]": {"biological_target": "HaloTag-ING2 PHD (mouse Ing2 200-280)", "experimental": "as §1"}, "[3]": {"biological_target": "anti-H3K4me3 antibody ab8580", "experimental": "as §1"}, "[4]": {"biological_target": "anti-H3K9me3 antibody ab8898", "experimental": "as §1"}, "[5]": {"settings": "peptide region: H2A 11-23, binder concentration: 1:2,000 dilution"}, "[6]": {"settings": "peptide region: H2A 11-23, binder concentration: 1:10,000 dilution"}, "[7]": {"settings": "peptide region: H2B 1-13, peptide modifications: H2BK5ac, binder concentration: 1:2,000 dilution"}, "[8]": {"settings": "peptide region: H2B 1-13, peptide modifications: H2BK5ac, binder concentration: 1:10,000 dilution"}, "[9]": {"settings": "peptide region: H2A 11-23, peptide modifications: H2AK13ac, binder concentration: 1:2,000 dilution"}, "[10]": {"settings": "peptide region: H2A 11-23, peptide modifications: H2AK13ac, binder concentration: 1:10,000 dilution"}, "[11]": {"settings": "peptide region: H2B 7-19, binder concentration: 1:2,000 dilution"}, "[12]": {"settings": "peptide region: H2B 7-19, binder concentration: 1:10,000 dilution"}, "[13]": {"settings": "peptide region: H2B 7-19, peptide modifications: H2BK11ac H2BK12ac H2BS14ph H2BK15ac, binder concentration: 1:2,000 dilution"}, "[14]": {"settings": "peptide region: H2B 7-19, peptide modifications: H2BK11ac H2BK12ac H2BS14ph H2BK15ac, binder concentration: 1:10,000 dilution"}},
  "note": "± gives the standard deviation.",
  "data": [
    {"binder": "B1", "values": [
      {"measurement": "peptide microarray binding signal", "setting": "[1]; peptide region: H2A 11-23, binder concentration: 50 nM", "value": "0.00404 ± 4.2e-05"},
      {"measurement": "peptide microarray binding signal", "setting": "[1]; peptide region: H2A 11-23, binder concentration: 500 nM", "value": "0.00457 ± 5.4e-05"},
      {"measurement": "peptide microarray binding signal", "setting": "[2]; peptide region: H2A 11-23, binder concentration: 10 nM", "value": "0.003462 ± 3.2e-05"},
      {"measurement": "peptide microarray binding signal", "setting": "[2]; peptide region: H2A 11-23, binder concentration: 100 nM", "value": "0.00581 ± 0.00028"},
      {"measurement": "peptide microarray binding signal", "setting": "[3]; [5]", "value": "0.00125 ± 0.0004"},
      {"measurement": "peptide microarray binding signal", "setting": "[3]; [6]", "value": 0.000571},
      {"measurement": "peptide microarray binding signal", "setting": "[4]; [5]", "value": "0.000257 ± 2.7e-06"},
      {"measurement": "peptide microarray binding signal", "setting": "[4]; [6]", "value": "0.000692 ± 7.3e-06"}
    ]},
    {"binder": "B2", "values": [
      {"measurement": "peptide microarray binding signal", "setting": "[1]; peptide region: H2B 1-13, peptide modifications: H2BK5ac, binder concentration: 50 nM", "value": "0.005486 ± 3.9e-05"},
      {"measurement": "peptide microarray binding signal", "setting": "[1]; peptide region: H2B 1-13, peptide modifications: H2BK5ac, binder concentration: 500 nM", "value": "0.0105 ± 0.00072"},
      {"measurement": "peptide microarray binding signal", "setting": "[2]; peptide region: H2B 1-13, peptide modifications: H2BK5ac, binder concentration: 10 nM", "value": "0.0119 ± 0.00078"},
      {"measurement": "peptide microarray binding signal", "setting": "[2]; peptide region: H2B 1-13, peptide modifications: H2BK5ac, binder concentration: 100 nM", "value": "0.0115 ± 0.00093"},
      {"measurement": "peptide microarray binding signal", "setting": "[3]; [7]", "value": "0.00421 ± 0.0021"},
      {"measurement": "peptide microarray binding signal", "setting": "[3]; [8]", "value": "0.00137 ± 4.9e-05"},
      {"measurement": "peptide microarray binding signal", "setting": "[4]; [7]", "value": "0.00192 ± 0.00022"},
      {"measurement": "peptide microarray binding signal", "setting": "[4]; [8]", "value": "0.0019 ± 0.00011"}
    ]},
    {"binder": "B3", "values": [
      {"measurement": "peptide microarray binding signal", "setting": "[1]; peptide region: H2A 11-23, peptide modifications: H2AK13ac, binder concentration: 50 nM", "value": "0.00351 ± 0.00033"},
      {"measurement": "peptide microarray binding signal", "setting": "[1]; peptide region: H2A 11-23, peptide modifications: H2AK13ac, binder concentration: 500 nM", "value": 0.00457},
      {"measurement": "peptide microarray binding signal", "setting": "[2]; peptide region: H2A 11-23, peptide modifications: H2AK13ac, binder concentration: 10 nM", "value": "0.003641 ± 3.4e-05"},
      {"measurement": "peptide microarray binding signal", "setting": "[2]; peptide region: H2A 11-23, peptide modifications: H2AK13ac, binder concentration: 100 nM", "value": "0.0034 ± 0.00042"},
      {"measurement": "peptide microarray binding signal", "setting": "[3]; [9]", "value": "0.00051 ± 3.1e-05"},
      {"measurement": "peptide microarray binding signal", "setting": "[3]; [10]", "value": "0.00103 ± 2.8e-05"},
      {"measurement": "peptide microarray binding signal", "setting": "[4]; [9]", "value": "0.000378 ± 1.6e-05"},
      {"measurement": "peptide microarray binding signal", "setting": "[4]; [10]", "value": "0.00075 ± 2.9e-05"}
    ]},
    {"binder": "B4", "values": [
      {"measurement": "peptide microarray binding signal", "setting": "[1]; peptide region: H2B 7-19, binder concentration: 50 nM", "value": "0.002382 ± 1.1e-05"},
      {"measurement": "peptide microarray binding signal", "setting": "[1]; peptide region: H2B 7-19, binder concentration: 500 nM", "value": "0.00743 ± 0.0029"},
      {"measurement": "peptide microarray binding signal", "setting": "[2]; peptide region: H2B 7-19, binder concentration: 10 nM", "value": "0.00328 ± 6.2e-05"},
      {"measurement": "peptide microarray binding signal", "setting": "[2]; peptide region: H2B 7-19, binder concentration: 100 nM", "value": "0.00283 ± 4.6e-05"},
      {"measurement": "peptide microarray binding signal", "setting": "[3]; [11]", "value": "0.0043 ± 0.0018"},
      {"measurement": "peptide microarray binding signal", "setting": "[3]; [12]", "value": "0.00114 ± 1.2e-05"},
      {"measurement": "peptide microarray binding signal", "setting": "[4]; [11]", "value": "0.00116 ± 9.9e-05"},
      {"measurement": "peptide microarray binding signal", "setting": "[4]; [12]", "value": "0.001211 ± 1.2e-05"}
    ]},
    {"binder": "B5", "values": [
      {"measurement": "peptide microarray binding signal", "setting": "[1]; peptide region: H2B 7-19, peptide modifications: H2BK11ac H2BK12ac H2BS14ph H2BK15ac, binder concentration: 50 nM", "value": "0.001661 ± 1.4e-05"},
      {"measurement": "peptide microarray binding signal", "setting": "[1]; peptide region: H2B 7-19, peptide modifications: H2BK11ac H2BK12ac H2BS14ph H2BK15ac, binder concentration: 500 nM", "value": "0.00238 ± 7.1e-05"},
      {"measurement": "peptide microarray binding signal", "setting": "[2]; peptide region: H2B 7-19, peptide modifications: H2BK11ac H2BK12ac H2BS14ph H2BK15ac, binder concentration: 10 nM", "value": "0.002447 ± 1.4e-05"},
      {"measurement": "peptide microarray binding signal", "setting": "[2]; peptide region: H2B 7-19, peptide modifications: H2BK11ac H2BK12ac H2BS14ph H2BK15ac, binder concentration: 100 nM", "value": 0.000709},
      {"measurement": "peptide microarray binding signal", "setting": "[3]; [13]", "value": "0.000774 ± 0.00015"},
      {"measurement": "peptide microarray binding signal", "setting": "[3]; [14]", "value": "0.000685 ± 7.2e-06"},
      {"measurement": "peptide microarray binding signal", "setting": "[4]; [13]", "value": "0.000242 ± 2.5e-06"},
      {"measurement": "peptide microarray binding signal", "setting": "[4]; [14]", "value": 0.000461}
    ]}
  ]
}
